Compound activity from PubChem.
TDP1 cell noCPT = qHTS for Inhibitors of human tyrosyl-DNA phosphodiesterase 1 (TDP1): qHTS in cells in absence of CPT; DT40 Tdp1-/- hTDP1 cells, no CPT, ATP luminescence, 48 h; Potency, µM (series often up to 46.2 µM), for inactives: at the highest dose activity change, negative = growth inhibition, most hits filed as inhibitors; hit rate 15% among 420,000; note: potency is the fitted concentration of half-maximal effect; nearly all actives have a fitted effect of over 55% in size
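Readout: luminescence from CellTiter-Glo after 30 min in the dark at RT. Cells: DT40 Tdp1-/- with stable hTDP1, 400/well. Exposure: compounds alone, ≥48 hr, 37 °C.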
TDP1 cell CPT = growth inhibition of DT40 Tdp1-/-;hTDP1 cells with camptothecin (screen for TDP1 inhibitors); hit rate 12% among 420,000; Potency, µM (highest dose often 46.2 µM), for the others: at the top dose activity change, negative = growth inhibition, most hits filed as inhibitors; chicken DT40 Tdp1-/-;hTDP1 cells + 20 nM CPT, ATP luminescence, 48 h; note: potency is the fitted concentration of half-maximal effect; nearly all actives have a fitted effect of over 55% in size
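Chicken DT40 Tdp1-/- cells complemented with human TDP1, 400 cells/well, exposed to compounds plus 20 nM camptothecin for at least 48 h at 37 C; viability read as ATP content by CellTiter-Glo luminescence.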
HT1080 IDH1KD tx = kills HT-1080 cells with IDH1 knockdown; HT-1080 IDH1 knockdown viability, ATP luminescence, 48 h; Potency, µM (titrated, usually from 46.1 µM), without a hit: at the highest dose activity, negative = toxicity, most hits filed as cytotoxic; hit rate 2% among 360,000; AID 686971;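 note: potency is the fitted concentration of half-maximal effect; 0% = DMSO wells and -100% = cell-free medium wells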
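Knockdown cells (IDH1KD HT-1080) received compounds 2 h after plating at 750 cells/well and were kept 48 h at 37 °C in 5% FBS RPMI. A CellTiter-Glo luminescence read gave % activity for curve fitting.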
HT1080-NT tox = kills 2HG-producing HT-1080-NT fibrosarcoma cells | HT-1080-NT fibrosarcoma viability, CellTiter-Glo ATP luminescence, 48 h | Potency, µM (highest dose often 46.1 µM), for the others: at the highest dose activity, negative = less viability, actives largely listed as cytotoxic | hit rate 1.6% among 360,000;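 note: NT is the 2HG producing partner of a matched IDH1 knockdown line; potency is the fitted concentration of half-maximal effect; 0% = DMSO-treated cells and -100% = media-only wells without cells; nearly all actives have a fitted effect of over 55% in size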
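HT-1080-NT fibrosarcoma cells (2HG-overproducing), 750 cells/well in RPMI with 5% FBS, dosed after 2 h and incubated 48 h at 37C. CellTiter-Glo luminescence normalized to DMSO and no-cell wells; concentration-response curves fitted and classed.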
IL-1B inflam inh = blocks inflammasome-driven IL-1 beta release; THP-1 LPS/ATP IL-1B secretion, AlphaLISA, 16 h; active compounds read low; activity change, % at 57.5 µM; hit rate 4.7% among 360,000; in the data active = activity change below about -50%; inconclusive = mostly about -30% to -49%
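Secreted IL-1B measured by AlphaLISA bead assay after 16 h compound exposure of THP-1 cells; compounds (final up to 57.5 uM) added 1 h before LPS (250 ng/mL) and ATP (1.25 mM) stimulation; lower signal means less secretion.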
ELG1 repair inh = ELG1-dependent DNA repair inhibition; HEK293T ELG1-luciferase reporter, luminescence, 16 h; DNA damage induced by 5-fluorouridine; Potency, µM (top dose mostly 46.1 µM), inactives show top-dose activity change, negative = inhibition, most hits filed as inhibitors; hit rate 2.3% among 330,000; note: potency is the fitted concentration of half-maximal effect; nearly all actives have a fitted effect of over 55% in size
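DMSO vehicle served as the neutral condition. Each well held 2,000 cells given 5-fluorouridine plus compound; after 16 hr at 37 °C/5% CO2, ONE-Glo was added and luciferase measured 30 min later.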
An asterisk follows results filed as active; ! = repeats disagree; [ ] = dose if it differs, or a comment. Only some compounds are listed: those with a hit (about 19% of all), similar ones and a draw of the others. Unless noted, calls come from the whole dose curve; as a rule, active = well fitted curve in the direction sought with a large enough effect; inconclusive = small, poorly fitted or top-dose-only effect, or another doubt; inactive = no such curve, though single readings can be large; an effect the other way counts as inactive or inconclusive. Unless noted, % is set by controls: 0 for no effect and ±100 for the full control effect.

O=C(NCCNC(=O)c1ccc(-c2ccc(Cl)c(Cl)c2)o1)c1cnccn1 was read as TDP1 cell noCPT 14.6µM*, TDP1 cell CPT inconclusive, HT1080 IDH1KD tx inconclusive, HT1080-NT tox -15.2%, IL-1B inflam inh -73.6* and ELG1 repair inh 3.9%.
For CC(C)c1ccc(NC(=O)CN2C(=O)COc3ccc(S(=O)(=O)N4CCOCC4)cc32)cc1 the results were TDP1 cell noCPT -31.0%, TDP1 cell CPT 0.4%, HT1080 IDH1KD tx 3.8%, HT1080-NT tox -1.1%, IL-1B inflam inh 7.0 and ELG1 repair inh inconclusive.
O=C(Nc1cccc(-c2cn3ccccc3n2)c1)c1cccc(Cl)c1 was read as TDP1 cell noCPT 18.4µM*, TDP1 cell CPT inconclusive, HT1080 IDH1KD tx inconclusive, HT1080-NT tox inconclusive, IL-1B inflam inh -103.9* and ELG1 repair inh inconclusive.
`Cn1nc(-c2ccc(Cl)cc2)c2cc(C(=O)N3CCOCC3)sc21` gave TDP1 cell noCPT 20.6µM*, TDP1 cell CPT inconclusive, HT1080 IDH1KD tx -9.8%, HT1080-NT tox -7.1%, IL-1B inflam inh 9.4 and ELG1 repair inh -29.4%.
`CN(/C(=N/S(=O)(=O)c1cccs1)c1ccccc1)c1ccccc1` gave TDP1 cell noCPT inconclusive, TDP1 cell CPT -3.1%, HT1080 IDH1KD tx -5.9%, HT1080-NT tox -3.6%, IL-1B inflam inh -12.1 and ELG1 repair inh -0.5%.
Cc1ccc(-c2nnc(-c3cccc(NC(=O)c4cccs4)c3)o2)cc1 was read as TDP1 cell noCPT 23.1µM*, TDP1 cell CPT inconclusive, HT1080 IDH1KD tx -14.2%, HT1080-NT tox -1.6%, IL-1B inflam inh -3.1 and ELG1 repair inh inconclusive.
Screening CC1=C(/C=C/C(=O)O)C(C)(C)CCC1 returned TDP1 cell noCPT 1.4%, TDP1 cell CPT -6.2%, HT1080 IDH1KD tx -5.5%, HT1080-NT tox 1.0%, IL-1B inflam inh 20.1 and ELG1 repair inh 1.7%.
Screening Cc1ccc(C)c(Cn2c3ccccc3c3cnn(CC(=O)NC(C)c4ccccc4)c(=O)c32)c1 (stereo not given) returned TDP1 cell noCPT 2.31µM* and TDP1 cell CPT 2.91µM*.
For Cc1cc(NC(=O)CN2C(=O)CSc3ccc(S(=O)(=O)N(C)C)cc32)ccc1Br the results were TDP1 cell noCPT 20.6µM* and TDP1 cell CPT inconclusive.
Screening O=C(CN1C(=O)S/C(=C\C=C\c2ccccc2)C1=O)Nc1ccc(O)cc1 returned TDP1 cell noCPT inconclusive, TDP1 cell CPT inconclusive, HT1080 IDH1KD tx 3.1%, HT1080-NT tox 8.9%, IL-1B inflam inh -53.8* and ELG1 repair inh inconclusive.
Screening O=C1C=C(NCc2ccc(Cl)c(Cl)c2)C2(CCCCC2)O1 returned TDP1 cell noCPT 16.4µM*, TDP1 cell CPT inconclusive, HT1080 IDH1KD tx -2.5%[9.24 µM], HT1080-NT tox -9.9%, IL-1B inflam inh -4.6 and ELG1 repair inh inconclusive.
Screening O=C(CN1C(=O)c2ccccc2Sc2ccc(C(=O)N3CCOCC3)cc21)Nc1ccc(Cl)cc1F returned TDP1 cell noCPT -0.7% and TDP1 cell CPT -10.6%.
Screening COc1ccc(C(=O)COc2ccc(C(C)=O)cc2OC)cc1OC returned TDP1 cell noCPT inconclusive, TDP1 cell CPT inconclusive, HT1080 IDH1KD tx 3.3%, HT1080-NT tox -0.7% and IL-1B inflam inh 24.0.
Cc1[nH]c(=O)c(C#N)cc1-c1ccncc1 was read as TDP1 cell noCPT 0.0596µM*!, TDP1 cell CPT inconclusive, HT1080 IDH1KD tx -3.2%, HT1080-NT tox inconclusive, IL-1B inflam inh -7.0 and ELG1 repair inh 5.2%.
CCOC(=O)N1CCC(NC(=O)c2cc(C(=O)Nc3ccc(F)cc3F)ccc2CO)CC1 was read as TDP1 cell noCPT -24.1%, TDP1 cell CPT -24.9%, HT1080 IDH1KD tx 4.2%, HT1080-NT tox inconclusive, IL-1B inflam inh 2.7 and ELG1 repair inh inconclusive.
